Our source for the outcome and AC50 values is PubChem BioAssay (EPA / NIEHS).

Common to all, as to conditions: mRNA level, 48 h; actives raise or lower the signal
Read-out in assay [1]: Tumor necrosis factor receptor superfamily member 6 (Homo sapiens) (UniProt P25445)
Kind of assay: LTEA_HepaRG_FAS: Life Technologies and Expression Analysis (LTEA) Assay for Fas cell surface death receptor (FAS) using HepaRG (AID 2283447). In outline: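 Differentiated HepaRG cells in serum-free induction medium were exposed 48 h to 8 half-log concentrations up to 100 uM in 0.5% DMSO, in duplicate. FAS mRNA was measured by qRT-PCR normalised to ACTB, GAPDH and POLR2A; bidirectional fit versus DMSO.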

Read-out in assay [2]: Fatty acid synthase (Homo sapiens) (UniProt P49327)
The experiment in a line: LTEA_HepaRG_FASN: Life Technologies and Expression Analysis (LTEA) Assay for Fatty Acid Synthase (FASN) using HepaRG (AID 2283448). In outline: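 Differentiated human HepaRG cells were exposed for 48 h in serum-free induction medium to eight half-log concentrations up to 100 uM in 0.5% DMSO, in duplicate. FASN mRNA was quantified by TaqMan qRT-PCR, normalized to ACTB/GAPDH/POLR2A, and fitted bidirectionally against DMSO.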

Read-out in assay [3]: Cyclin D2 (CCND2), CCND2 (gene 894)
The experiment in a line: LTEA_HepaRG_CCND2: Life Technologies and Expression Analysis (LTEA) Assay for Cyclin D2 (CCND2) using HepaRG (AID 2283449).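 Further: CCND2 transcript measured by TaqMan qRT-PCR and normalised to three housekeeping genes.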 In outline: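 Chemicals in 0.5% DMSO, eight half-log concentrations from 100 uM top, were applied in duplicate for 48 h to human HepaRG cells in serum-free induction medium. CCND2 mRNA by TaqMan qRT-PCR, normalised to ACTB/GAPDH/POLR2A; bidirectional fit versus DMSO.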

Read-out in assay [4]: Cyclin Dependent Kinase Inhibitor 1A (CDKN1A), CDKN1A (gene 1026)
The experiment in a line: LTEA_HepaRG_CDKN1A: Life Technologies and Expression Analysis (LTEA) Assay for Cyclin Dependent Kinase Inhibitor 1A (CDKN1A) using HepaRG (AID 2283450). In outline: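 HepaRG, 48 h dosing, 8-pt half-log series from 100 uM top, 0.5% DMSO vehicle, duplicates. Readout: TaqMan qRT-PCR of CDKN1A transcript, housekeeping-normalized (ACTB, GAPDH, POLR2A). Up/down curve fit relative to DMSO.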

Read-out in assay [5]: Cyclin D1 (CCND1), CCND1 (gene 595)
The experiment in a line: LTEA_HepaRG_CCND1: Life Technologies and Expression Analysis (LTEA) Assay for Cyclin D1 (CCND1) using HepaRG (AID 2283451).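 On AC50: TaqMan qRT-PCR transcript level normalised to ACTB GAPDH and POLR2A housekeeping genes.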 In outline: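 qRT-PCR (Fluidigm 96.96 array) read-out of transcript level, housekeeping-normalized (ACTB/GAPDH/POLR2A). HepaRG cells, 48 h chemical exposure, 8-point half-log series from 100 uM, 0.5% DMSO vehicle; gain or loss relative to DMSO baseline.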

Read-out in assay [6]: catalase (CAT), CAT (gene 847)
The experiment in a line: LTEA_HepaRG_CAT: Life Technologies and Expression Analysis (LTEA) Assay for catalase (CAT) using HepaRG (AID 2283452). An outline of the steps:
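HepaRG cells in serum-free induction medium, 0.5% DMSO vehicle, exposed 48 h in duplicate over 8 half-log concentrations from 100 uM. CAT mRNA measured by qRT-PCR, normalized to ACTB, GAPDH, POLR2A; bidirectional fit versus DMSO.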

Read-out in assay [7]: flavin-containing dimethylaniline monooxygenases 3 (FMO3), FMO3 (gene 2328)
The experiment in a line: LTEA_HepaRG_FMO3: Life Technologies and Expression Analysis (LTEA) Assay for flavin-containing dimethylaniline monooxygenases 3 (FMO3) using HepaRG (AID 2283453).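 On AC50: FMO3 transcript by TaqMan qRT-PCR normalized to ACTB GAPDH and POLR2A.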 In outline:
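HepaRG, 48 h exposure, 8-pt half-log series from 100 uM, 0.5% DMSO vehicle, duplicates; FMO3 transcript by Fluidigm TaqMan qRT-PCR, housekeeping-normalized; gain/loss fit vs DMSO.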

Read-out in assay [8]: Cytochrome P450 (CYP1A1), CYP1A1 (gene 1543)
Kind of assay: LTEA_HepaRG_CYP1A1: Life Technologies and Expression Analysis (LTEA) Assay for Cytochrome P450 (CYP1A1) using HepaRG (AID 2283454). An outline of the steps:
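qRT-PCR read-out: CYP1A1 transcript normalized to three housekeeping genes, fitted bidirectionally against 0.5% DMSO vehicle baseline. Human HepaRG cells, 48 h chemical exposure, 8-point half-log series topping at 100 uM.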

Read-out in assay [9]: CFLAR gene, CFLAR (gene 8837)
The experiment in a line: LTEA_HepaRG_CFLAR: Life Technologies and Expression Analysis (LTEA) Assay for CFLAR gene using HepaRG (AID 2283455). In outline:
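Differentiated HepaRG cells in serum-free induction medium were exposed 48 h in duplicate to eight half-log concentrations up to 100 uM in 0.5% DMSO; mRNA measured by TaqMan qRT-PCR, normalized to ACTB, GAPDH, POLR2A; bidirectional fitting versus DMSO.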

Read-out in assay [10]: Forkhead box O1 (FOXO1), FOXO1 (gene 2308)
The experiment in a line: LTEA_HepaRG_FOXO1: Life Technologies and Expression Analysis (LTEA) Assay for Forkhead box O1 (FOXO1) using HepaRG (AID 2283456). An outline of the steps:
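Differentiated HepaRG cells, in serum-free induction medium with 0.5% DMSO, exposed 48 h in duplicate to 8-point half-log series from 100 uM. FOXO1 mRNA measured by TaqMan qRT-PCR, normalized to ACTB, GAPDH, POLR2A; bidirectional fit versus DMSO.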

The source made the active and inactive calls. How the source made its calls: active means hit-call score of the fitted dose curve at least 0.9, where 1 is the maximum; inactive means score below 0.9.

Chain of Fatty acid synthase (Homo sapiens) (P49327 whole entry, looked up): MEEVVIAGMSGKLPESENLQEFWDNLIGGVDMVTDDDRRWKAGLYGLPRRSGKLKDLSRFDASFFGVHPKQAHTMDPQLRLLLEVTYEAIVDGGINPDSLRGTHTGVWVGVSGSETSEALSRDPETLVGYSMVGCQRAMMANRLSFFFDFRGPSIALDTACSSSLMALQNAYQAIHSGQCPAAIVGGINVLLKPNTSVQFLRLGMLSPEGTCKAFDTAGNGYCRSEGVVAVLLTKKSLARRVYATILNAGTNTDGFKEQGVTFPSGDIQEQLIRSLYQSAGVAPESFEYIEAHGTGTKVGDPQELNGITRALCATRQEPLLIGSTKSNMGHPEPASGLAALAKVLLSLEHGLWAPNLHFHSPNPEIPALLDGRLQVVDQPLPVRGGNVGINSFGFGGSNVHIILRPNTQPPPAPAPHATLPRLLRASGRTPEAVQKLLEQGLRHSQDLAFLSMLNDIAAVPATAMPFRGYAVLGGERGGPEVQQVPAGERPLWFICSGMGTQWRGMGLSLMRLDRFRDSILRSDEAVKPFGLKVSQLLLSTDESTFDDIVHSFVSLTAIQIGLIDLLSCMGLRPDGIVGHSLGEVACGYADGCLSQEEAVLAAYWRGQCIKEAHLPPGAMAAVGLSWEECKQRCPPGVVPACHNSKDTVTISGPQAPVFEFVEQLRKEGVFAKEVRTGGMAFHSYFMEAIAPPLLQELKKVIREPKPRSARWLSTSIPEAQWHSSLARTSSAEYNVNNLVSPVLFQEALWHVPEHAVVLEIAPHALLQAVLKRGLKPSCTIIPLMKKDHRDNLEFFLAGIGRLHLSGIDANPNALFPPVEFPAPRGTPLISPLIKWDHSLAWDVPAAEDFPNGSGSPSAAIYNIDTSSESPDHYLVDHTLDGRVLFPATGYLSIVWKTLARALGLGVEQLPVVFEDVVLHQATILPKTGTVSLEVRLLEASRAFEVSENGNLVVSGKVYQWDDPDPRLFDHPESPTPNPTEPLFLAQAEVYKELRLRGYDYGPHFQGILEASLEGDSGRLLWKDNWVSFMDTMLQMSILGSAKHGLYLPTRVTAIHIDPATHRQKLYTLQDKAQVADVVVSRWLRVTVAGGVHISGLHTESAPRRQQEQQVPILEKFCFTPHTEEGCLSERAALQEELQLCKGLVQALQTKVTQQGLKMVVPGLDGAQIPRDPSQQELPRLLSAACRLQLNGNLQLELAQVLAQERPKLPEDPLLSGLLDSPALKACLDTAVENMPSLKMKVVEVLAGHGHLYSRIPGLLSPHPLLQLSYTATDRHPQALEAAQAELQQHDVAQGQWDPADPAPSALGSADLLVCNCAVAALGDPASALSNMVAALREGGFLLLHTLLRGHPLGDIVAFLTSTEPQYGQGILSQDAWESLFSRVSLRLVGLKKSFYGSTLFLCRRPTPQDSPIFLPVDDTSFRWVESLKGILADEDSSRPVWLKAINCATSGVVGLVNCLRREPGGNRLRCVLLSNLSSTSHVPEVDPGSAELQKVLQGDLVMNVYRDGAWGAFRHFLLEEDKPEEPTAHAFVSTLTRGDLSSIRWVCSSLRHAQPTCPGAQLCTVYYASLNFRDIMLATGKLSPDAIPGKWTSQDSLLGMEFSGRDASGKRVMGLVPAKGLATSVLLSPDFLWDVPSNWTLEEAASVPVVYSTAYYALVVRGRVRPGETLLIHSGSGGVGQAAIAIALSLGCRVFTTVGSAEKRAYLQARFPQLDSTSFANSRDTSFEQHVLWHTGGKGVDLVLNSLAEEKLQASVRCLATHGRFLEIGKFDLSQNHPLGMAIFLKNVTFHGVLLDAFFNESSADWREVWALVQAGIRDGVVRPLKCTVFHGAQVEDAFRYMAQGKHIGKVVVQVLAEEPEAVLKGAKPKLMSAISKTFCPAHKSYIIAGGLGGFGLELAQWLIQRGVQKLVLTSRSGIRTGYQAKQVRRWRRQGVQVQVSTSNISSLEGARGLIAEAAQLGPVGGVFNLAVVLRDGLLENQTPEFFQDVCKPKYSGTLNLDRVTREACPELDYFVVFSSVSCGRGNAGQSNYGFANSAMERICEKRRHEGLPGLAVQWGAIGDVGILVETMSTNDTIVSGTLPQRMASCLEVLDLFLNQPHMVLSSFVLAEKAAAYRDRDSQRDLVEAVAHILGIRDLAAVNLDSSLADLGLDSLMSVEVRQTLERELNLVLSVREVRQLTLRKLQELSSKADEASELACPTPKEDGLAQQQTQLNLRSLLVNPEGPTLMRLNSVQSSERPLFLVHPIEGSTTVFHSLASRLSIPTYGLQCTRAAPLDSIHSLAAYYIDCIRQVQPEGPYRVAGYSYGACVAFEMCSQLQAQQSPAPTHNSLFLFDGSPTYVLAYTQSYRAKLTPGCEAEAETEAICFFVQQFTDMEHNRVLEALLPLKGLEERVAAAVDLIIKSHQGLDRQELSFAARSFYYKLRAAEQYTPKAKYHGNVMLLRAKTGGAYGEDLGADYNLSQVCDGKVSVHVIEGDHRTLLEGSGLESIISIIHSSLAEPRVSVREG

Regarding `CNC(C)=O`, the result in [1], in [2], in assay [3], in [4], in [5] and in assay [6] was inactive. The call in [7], in [9] and in assay [10] was inactive. In addition, the AC50 in [8] was 75.2 µM (active).

Consider `O=c1[nH]cnc2c1ncn2[C@H]1CC[C@@H](CO)O1`, for which the call in assay [1], in assay [2], in assay [3], in assay [4], in [5] and in assay [6] was inactive. The call in assay [7], in [8], in [9] and in assay [10] was inactive.

For the compound `CCCCCCCCCCCCCCCCOS(=O)(=O)O`, the compound was classed as inactive in assay [1], in assay [2], in assay [3], in assay [4], in [5] and in [6]. The compound was classed as inactive in [7], in assay [9] and in assay [10]. For the same compound, the AC50 in [8] was 14.9 µM (active).

In the case of `CCc1ccc(O)c(C(C)(C)C)c1`, the compound was called inactive in assay [1], in assay [2], in assay [4], in assay [5], in [6] and in assay [7]. The result in assay [9] and in [10] was inactive. In addition, in assay [8], the AC50 is 50 µM (active).

On to `O=C(O)c1cccc(C[C@@H]2COc3ccc(OCc4nc5cc(F)ccc5s4)cc3[C@@H]2O)c1`, for which the call in assay [1], in [3], in assay [4], in assay [5], in assay [7] and in assay [9] was inactive. In [10], the compound was classed as inactive. The AC50 in assay [2] was 85.5 µM (active); in assay [6] it was 50 µM (active); in assay [8], 33.4 µM (active).

Consider `OC[C@H]1O[C@@](CO)(O[C@H]2O[C@H](CO)[C@@H](O)[C@H](O)[C@H]2O)[C@@H](O)[C@@H]1O`, for which the compound was called inactive in [1], in assay [2], in [3], in assay [4], in assay [5] and in assay [6]. In addition, the call in assay [7], in assay [9] and in assay [10] was inactive. Also, in [8], the AC50 is 67.1 µM (active).

In the case of `NC(N)=O`, the compound was classed as inactive in [1], in assay [2], in [3], in [4], in assay [5] and in assay [6]. The result in assay [7], in assay [9] and in [10] was inactive. The AC50 in assay [8] was 81.8 µM (active).

Turning to `CC(C)CCCCCCOC(=O)C1CCCCC1C(=O)OCCCCCCC(C)C` (configuration not stated), the compound was called inactive in assay [1], in [2], in [3], in assay [4], in assay [5] and in [6]. Further, the outcome in assay [7], in assay [9] and in assay [10] was inactive. For the same compound, in assay [8], the AC50 was 75.6 µM (active).

In the case of `CCOC(N)=O`, the call in assay [1], in assay [2], in assay [3], in assay [4], in assay [5] and in assay [6] was inactive. Besides, the compound was classed as inactive in assay [7], in assay [9] and in [10]. The AC50 in assay [8] was 50 µM (active).

With `CC(C)C(=O)Nc1ccc([N+](=O)[O-])c(C(F)(F)F)c1`, the AC50 in assay [1] is 67 µM (active); in assay [2], 37 µM (active); in assay [4], 50 µM (active); in assay [5] it was 12.4 µM (active); in assay [6] it was 62.1 µM (active); in assay [7], 50 µM (active). Besides, the AC50 was 11.3 µM (active) in assay [8], 50 µM (active) in assay [9] and 50 µM (active) in assay [10]. The outcome in assay [3] was inactive.

For `O=C(NO)C1(NS(=O)(=O)c2ccc(Oc3ccc(F)cc3)cc2)CCOCC1`, the result in assay [1], in assay [3], in [5], in assay [8], in assay [9] and in [10] was inactive. The AC50 in assay [2] is 50 µM (active); in [4], 85.1 µM (active); in assay [6] it was 85.5 µM (active); in [7], 76.5 µM (active).

Turning to `OCc1ccccc1`, the result in assay [1], in [2], in [3], in [4], in assay [5] and in assay [6] was inactive. Further, the compound was classed as inactive in assay [7], in assay [8], in assay [9] and in [10].

For `OCC(CO)(CO)CO`, the compound was classed as inactive in assay [1], in assay [2], in assay [4], in assay [6], in [7] and in assay [8]. The compound was classed as inactive in assay [9] and in assay [10].

Consider `OC(Cn1cncn1)(Cn1cncn1)c1ccc(F)cc1F`, for which the compound was called inactive in assay [1], in assay [2], in assay [3], in assay [4], in assay [5] and in assay [6]. Besides, the outcome in [7], in assay [8], in assay [9] and in [10] was inactive.

Take `OCCNCCO`: the outcome in assay [1], in assay [3], in [4], in [5], in assay [7] and in assay [8] was inactive. Besides, the compound was called inactive in assay [9] and in assay [10]. Also, the AC50 is 9.92 µM (active) in assay [2] and 50 µM (active) in assay [6].

In the case of `c1ccc2cc3ccccc3cc2c1`, the compound was classed as inactive in assay [1], in assay [2], in assay [3], in assay [4], in assay [5] and in [6]. Further, the call in assay [7], in [9] and in assay [10] was inactive. The AC50 in assay [8] was 10.5 µM (active).

In the case of `O=S1(=O)CCCO1`, the compound was called inactive in assay [1], in assay [2], in assay [3], in assay [4], in [5] and in assay [6]. Besides, the compound was called inactive in [7], in assay [8], in assay [9] and in assay [10].

For `NC(=O)N(O)[C@@H]1COc2cc(OCc3ccccc3)ccc21`, the call in assay [1], in assay [2], in assay [3], in assay [4], in assay [5] and in assay [6] was inactive. Further, the call in assay [7], in [9] and in assay [10] was inactive. For the same compound, the AC50 in [8] is 40.2 µM (active).

As for `Cn1cc[nH]c1=S`, the compound was classed as inactive in assay [1], in [2], in [3], in assay [4], in [5] and in assay [6]. The compound was called inactive in assay [7], in assay [9] and in [10]. The half-maximal activity concentration (AC50) in assay [8] is 37.4 µM (active).

`O=C(O)c1ccc2c(c1)nc(C(=O)NC1CCN(C3CC3)CC1)n2Cc1cc(-c2ccc(Cl)s2)on1`: the result in assay [1], in assay [2], in assay [3], in [4], in assay [5] and in [6] was inactive. The compound was classed as inactive in [7], in [9] and in assay [10]. In addition, the concentration at half-maximal activity (AC50) in [8] is 12 µM (active).
